“And” between values parts separate entries of the source, which are not always exact repeats. Identical values can stand only once.
These compounds were tested against Leucine-rich repeat serine/threonine-protein kinase 2 (Homo sapiens) (UniProt Q5S007). Settings: at 0.1 µM.
Sequence of Leucine-rich repeat serine/threonine-protein kinase 2 (Homo sapiens) (Q5S007 whole entry): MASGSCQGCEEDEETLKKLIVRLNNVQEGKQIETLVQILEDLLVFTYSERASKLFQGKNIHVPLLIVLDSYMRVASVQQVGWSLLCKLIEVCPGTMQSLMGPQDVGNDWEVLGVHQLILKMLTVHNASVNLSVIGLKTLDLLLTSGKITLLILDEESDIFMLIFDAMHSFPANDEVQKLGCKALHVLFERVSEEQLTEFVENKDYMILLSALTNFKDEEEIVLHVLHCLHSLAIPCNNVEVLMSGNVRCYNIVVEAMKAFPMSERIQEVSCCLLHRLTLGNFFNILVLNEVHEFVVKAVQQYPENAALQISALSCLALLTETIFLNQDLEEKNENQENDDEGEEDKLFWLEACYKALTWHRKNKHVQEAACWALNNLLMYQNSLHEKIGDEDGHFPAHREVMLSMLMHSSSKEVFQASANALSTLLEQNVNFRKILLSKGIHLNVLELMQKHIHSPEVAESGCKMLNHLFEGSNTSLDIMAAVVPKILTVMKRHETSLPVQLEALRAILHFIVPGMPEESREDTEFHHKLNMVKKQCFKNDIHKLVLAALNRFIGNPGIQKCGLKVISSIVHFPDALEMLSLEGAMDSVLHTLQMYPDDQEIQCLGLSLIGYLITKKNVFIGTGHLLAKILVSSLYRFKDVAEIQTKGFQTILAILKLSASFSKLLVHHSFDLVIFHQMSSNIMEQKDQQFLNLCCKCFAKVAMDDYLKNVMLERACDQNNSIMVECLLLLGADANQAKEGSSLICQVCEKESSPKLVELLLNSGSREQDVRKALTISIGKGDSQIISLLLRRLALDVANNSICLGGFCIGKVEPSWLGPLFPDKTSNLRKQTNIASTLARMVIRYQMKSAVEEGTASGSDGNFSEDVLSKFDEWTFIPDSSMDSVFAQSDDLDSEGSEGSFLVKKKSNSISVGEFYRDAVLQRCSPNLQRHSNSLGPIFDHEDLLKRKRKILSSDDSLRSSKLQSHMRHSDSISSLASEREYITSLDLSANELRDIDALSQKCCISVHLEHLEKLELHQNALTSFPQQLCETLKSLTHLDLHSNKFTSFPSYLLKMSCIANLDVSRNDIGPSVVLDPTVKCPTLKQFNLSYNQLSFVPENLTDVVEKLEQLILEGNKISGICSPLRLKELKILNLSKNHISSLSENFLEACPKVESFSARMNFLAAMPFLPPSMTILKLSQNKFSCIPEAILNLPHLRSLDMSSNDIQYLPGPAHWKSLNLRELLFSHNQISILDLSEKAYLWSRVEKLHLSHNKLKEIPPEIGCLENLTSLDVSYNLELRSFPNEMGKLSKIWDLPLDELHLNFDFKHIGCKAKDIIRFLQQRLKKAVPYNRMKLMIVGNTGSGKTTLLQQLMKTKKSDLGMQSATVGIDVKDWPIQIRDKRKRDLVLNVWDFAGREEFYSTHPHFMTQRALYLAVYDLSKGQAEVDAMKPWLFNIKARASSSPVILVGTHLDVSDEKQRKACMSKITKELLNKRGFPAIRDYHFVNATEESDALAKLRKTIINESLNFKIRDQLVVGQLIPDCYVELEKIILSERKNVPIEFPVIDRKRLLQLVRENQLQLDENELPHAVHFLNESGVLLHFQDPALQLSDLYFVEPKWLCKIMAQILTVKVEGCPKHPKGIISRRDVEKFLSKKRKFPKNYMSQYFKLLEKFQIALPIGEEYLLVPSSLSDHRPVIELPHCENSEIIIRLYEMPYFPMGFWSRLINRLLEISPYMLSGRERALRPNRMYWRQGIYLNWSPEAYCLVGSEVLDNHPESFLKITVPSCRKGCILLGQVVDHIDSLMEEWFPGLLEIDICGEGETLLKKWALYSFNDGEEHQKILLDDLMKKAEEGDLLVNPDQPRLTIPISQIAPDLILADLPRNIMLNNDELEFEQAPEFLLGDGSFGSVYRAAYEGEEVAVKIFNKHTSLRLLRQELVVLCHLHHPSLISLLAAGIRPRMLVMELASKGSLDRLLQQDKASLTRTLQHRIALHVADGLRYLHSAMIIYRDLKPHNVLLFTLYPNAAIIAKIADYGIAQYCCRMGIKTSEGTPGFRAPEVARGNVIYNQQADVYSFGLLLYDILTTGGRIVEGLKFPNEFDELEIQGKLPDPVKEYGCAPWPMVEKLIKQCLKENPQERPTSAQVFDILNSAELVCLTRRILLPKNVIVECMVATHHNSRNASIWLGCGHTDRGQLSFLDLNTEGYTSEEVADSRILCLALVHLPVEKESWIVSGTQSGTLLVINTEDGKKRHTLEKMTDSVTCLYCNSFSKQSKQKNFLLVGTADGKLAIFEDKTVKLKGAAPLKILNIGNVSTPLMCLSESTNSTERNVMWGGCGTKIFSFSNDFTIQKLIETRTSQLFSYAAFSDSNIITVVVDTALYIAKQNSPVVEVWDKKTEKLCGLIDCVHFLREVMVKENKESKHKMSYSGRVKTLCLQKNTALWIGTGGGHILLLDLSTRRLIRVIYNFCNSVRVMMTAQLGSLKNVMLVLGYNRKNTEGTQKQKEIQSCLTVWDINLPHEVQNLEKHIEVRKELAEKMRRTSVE
For `CN1CCN(Cc2ccc(-c3cc4ncnc(Nc5ccc(OCc6cccc(F)c6)c(Cl)c5)c4s3)o2)CC1`, the inhibition was 2.03% and 2.75%. For `COC(=O)Nc1nc2cc(Oc3ccc(NC(=O)Nc4ccccc4)cc3)ccc2[nH]1`, the inhibition was 3.5%. Work on `NS(=O)(=O)c1ccc(N/N=C2\C(=O)Nc3ccc(C(=O)NCc4ccncc4)cc32)cc1` yielded an inhibition of 5.05%. `CNC(=O)c1ncccc1Nc1nc(Nc2cc3c(cc2OC)CCCN3C(=O)CN(C)C)nc2[nH]ccc12` was tested, and the inhibition was 29.7%. Work on `CS(=O)(=O)CCNCc1ccc(-c2ccc3ncnc(Nc4ccc(OCc5ccccc5)cc4)c3c2)o1` yielded an inhibition of 3.3%. `Cc1nnc(-c2cccc(-c3ccc(C(=O)NCC4CC4)cc3)c2)o1` was tested, and the inhibition was 3.32%. With `O=C1Nc2ccccc2/C1=C1\CCc2cc(O)ccc21` the inhibition was 17.6%. Compound `Cc1cc(O)cc(C)c1/C=C/c1cncc(C(=O)OC(C)(C)C)c1` has an inhibition of 6.27%. `O=C(O[C@H]1CN[C@H](C#Cc2cc3ncnc(Nc4ccc5c(cnn5Cc5ccccc5)c4)c3s2)C1)N1CCOCC1` gave an inhibition of 1.16%. In the case of `Nc1nccc(-c2c(-c3ccc(F)cc3)ncn2C2CCNCC2)n1`, the inhibition is reported as -1.76% and 1.62%. Work on `CN1CCC(n2cnc(-c3ccc(F)cc3)c2-c2ccnc(NCCO)n2)CC1` yielded an inhibition of 3.06%. `CC1(C)CC(n2cnc(-c3ccc(F)cc3)c2-c2ccnc(N)n2)CC(C)(C)N1` showed an inhibition of 0.31%. For `CN1CCC(C(=O)Nc2n[nH]c3nc(-c4ccc(O)cc4)c(Br)cc23)CC1`, the inhibition was -2.84% and -1.67%. `CN(c1ccc(NC(=O)NCCN2CCOCC2)cc1)c1ccnc(Nc2ccc(CS(C)(=O)=O)cc2)n1` was tested, and the inhibition was 2.79%. `COc1cccc(-n2ncc3c(N/N=C/c4ccc(C(=O)NCCN(C)C)cc4)ncnc32)c1` showed an inhibition of 8.48%. Compound `CS(=O)(=O)Nc1ccc(-c2cc(-c3ccccc3)cc(C(N)=O)c2N)cc1` has an inhibition of 1.64%. `N#Cc1ccc2c(-c3ccnc(NC4CC4)n3)c(-c3ccc(F)cc3)nn2c1` showed an inhibition of 2.1%. `COc1ccccc1-c1cc(/C=C2\C(=O)Nc3ncc(Br)cc32)cc(Br)c1O` was tested, and the inhibition was 7.41%. Compound `COc1cc2c(cc1Nc1nc(Nc3cccc(F)c3C(N)=O)c3cc[nH]c3n1)N(C(=O)CN1CCN(C(C)C)CC1)CC2` has an inhibition of 25.8%. Compound `CC(C)c1ccc(-c2cc(-c3c[nH]nc3-c3ccccn3)ccn2)cc1` has an inhibition of 2.9%. `NS(=O)(=O)c1cccc(N/C=C2\C(=O)Nc3ccccc32)c1` was tested, and the inhibition was 3.41%. For `Nc1ncnc2occ(-c3ccc(NC(=O)Nc4cc(C(F)(F)F)ccc4F)cc3)c12`, the inhibition was 13.6% and 6.55%. For `COc1ccc2ncn(-c3cc(O[C@H](C)c4ccccc4C(F)(F)F)c(C(N)=O)s3)c2c1`, the inhibition was 4.72%. Compound `CCOc1ccc2c(-c3ccnc(Nc4cc(OC)cc(C(F)(F)F)c4)n3)cnn2n1` has an inhibition of 1.55%. With `COc1cc(N2CCN(C(C)C)CC2)ccc1Nc1nc(Nc2cccc3ncccc23)c2cc[nH]c2n1` the inhibition was 13%. Work on `CS(=O)(=O)Nc1ccc(-c2ccc3c(NC(=O)C4CC4)n[nH]c3c2)cc1` yielded an inhibition of 9.03%. In the case of `CNC(=O)c1cncc(/C=C/c2ccccc2C)c1`, the inhibition is reported as 3.81%. Work on `Cc1cc(O)cc(C)c1/C=C/c1cncc(C(N)=O)c1` yielded an inhibition of 1.8%. Work on `Fc1cccc(COc2ccc(Nc3ncncc3C#Cc3ccccc3)cc2Cl)c1` yielded an inhibition of 3.65%. For `FC(F)(F)CNc1nccc(-c2cnn3ncccc23)n1`, the inhibition was 3.07%. `CC1=C(C(=O)Nc2ccc3[nH]nc(C)c3c2)C(c2ccc(C(F)(F)F)cc2)CC(=O)N1` (configuration not stated) showed an inhibition of 5.54%.

The compounds below were run against Leucine-rich repeat serine/threonine-protein kinase 2 (Homo sapiens) (UniProt Q5S007). Settings: at 1 µM.
For `CN1CCN(Cc2ccc(-c3cc4ncnc(Nc5ccc(OCc6cccc(F)c6)c(Cl)c5)c4s3)o2)CC1`, the inhibition was 6.29% and 5.13%. `COC(=O)Nc1nc2cc(Oc3ccc(NC(=O)Nc4ccccc4)cc3)ccc2[nH]1` was tested, and the inhibition was 6.86%. `NS(=O)(=O)c1ccc(N/N=C2\C(=O)Nc3ccc(C(=O)NCc4ccncc4)cc32)cc1` was tested, and the inhibition was 11.6%. With `CNC(=O)c1ncccc1Nc1nc(Nc2cc3c(cc2OC)CCCN3C(=O)CN(C)C)nc2[nH]ccc12` the inhibition was 26.6%. For `CS(=O)(=O)CCNCc1ccc(-c2ccc3ncnc(Nc4ccc(OCc5ccccc5)cc4)c3c2)o1`, the inhibition was 6.64%. `Cc1nnc(-c2cccc(-c3ccc(C(=O)NCC4CC4)cc3)c2)o1` gave an inhibition of 5.55%. Compound `O=C1Nc2ccccc2/C1=C1\CCc2cc(O)ccc21` has an inhibition of 66.3%. `Cc1cc(O)cc(C)c1/C=C/c1cncc(C(=O)OC(C)(C)C)c1` showed an inhibition of 9.43%. Compound `O=C(O[C@H]1CN[C@H](C#Cc2cc3ncnc(Nc4ccc5c(cnn5Cc5ccccc5)c4)c3s2)C1)N1CCOCC1` has an inhibition of 4.4%. With `Nc1nccc(-c2c(-c3ccc(F)cc3)ncn2C2CCNCC2)n1` the inhibition was 3.33% and 3.21%. Work on `CN1CCC(n2cnc(-c3ccc(F)cc3)c2-c2ccnc(NCCO)n2)CC1` yielded an inhibition of 4.49%. With `CC1(C)CC(n2cnc(-c3ccc(F)cc3)c2-c2ccnc(N)n2)CC(C)(C)N1` the inhibition was 5.05%. In the case of `CN1CCC(C(=O)Nc2n[nH]c3nc(-c4ccc(O)cc4)c(Br)cc23)CC1`, the inhibition is reported as 2.03% and 7.36%. Compound `CN(c1ccc(NC(=O)NCCN2CCOCC2)cc1)c1ccnc(Nc2ccc(CS(C)(=O)=O)cc2)n1` has an inhibition of 9.85%. With `COc1cccc(-n2ncc3c(N/N=C/c4ccc(C(=O)NCCN(C)C)cc4)ncnc32)c1` the inhibition was 17.2%. In the case of `CS(=O)(=O)Nc1ccc(-c2cc(-c3ccccc3)cc(C(N)=O)c2N)cc1`, the inhibition is reported as 4.15%. Compound `N#Cc1ccc2c(-c3ccnc(NC4CC4)n3)c(-c3ccc(F)cc3)nn2c1` has an inhibition of -2.22%. For `COc1ccccc1-c1cc(/C=C2\C(=O)Nc3ncc(Br)cc32)cc(Br)c1O`, the inhibition was 17.6%. In the case of `COc1cc2c(cc1Nc1nc(Nc3cccc(F)c3C(N)=O)c3cc[nH]c3n1)N(C(=O)CN1CCN(C(C)C)CC1)CC2`, the inhibition is reported as 76.8%. Compound `CC(C)c1ccc(-c2cc(-c3c[nH]nc3-c3ccccn3)ccn2)cc1` has an inhibition of 4.8%. Compound `NS(=O)(=O)c1cccc(N/C=C2\C(=O)Nc3ccccc32)c1` has an inhibition of 15.8%. In the case of `Nc1ncnc2occ(-c3ccc(NC(=O)Nc4cc(C(F)(F)F)ccc4F)cc3)c12`, the inhibition is reported as 18.1% and 19.4%. `COc1ccc2ncn(-c3cc(O[C@H](C)c4ccccc4C(F)(F)F)c(C(N)=O)s3)c2c1` gave an inhibition of 15.9%. `CCOc1ccc2c(-c3ccnc(Nc4cc(OC)cc(C(F)(F)F)c4)n3)cnn2n1` showed an inhibition of 5.25%. For `COc1cc(N2CCN(C(C)C)CC2)ccc1Nc1nc(Nc2cccc3ncccc23)c2cc[nH]c2n1`, the inhibition was 23.2%. Compound `CS(=O)(=O)Nc1ccc(-c2ccc3c(NC(=O)C4CC4)n[nH]c3c2)cc1` has an inhibition of 5.46%. `CNC(=O)c1cncc(/C=C/c2ccccc2C)c1` gave an inhibition of 6.67%. `Cc1cc(O)cc(C)c1/C=C/c1cncc(C(N)=O)c1` gave an inhibition of 6.26%. `Fc1cccc(COc2ccc(Nc3ncncc3C#Cc3ccccc3)cc2Cl)c1` showed an inhibition of 7.01%. In the case of `FC(F)(F)CNc1nccc(-c2cnn3ncccc23)n1`, the inhibition is reported as 8.2%. Work on `CC1=C(C(=O)Nc2ccc3[nH]nc(C)c3c2)C(c2ccc(C(F)(F)F)cc2)CC(=O)N1` (configuration not stated) yielded an inhibition of 21.3%.
